Data as given in PubChem BioAssay AID1159580 (chemical genetic matrix, 2015).
About 2,000 (36%) of roughly 5,500 compounds were called active. About 18% were inconclusive and are not listed. No stated cut-off is given here; in the data, active means normalized growth mostly below about 0.91 (no sharp cut-off); inconclusive means no clear call, values can overlap the other calls; inactive means mostly above about 0.92. The list shows a part of the results.

Assay: chemical genetic growth profiling, strain panel (AID 1159580);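 further: tested at 20 µM; growth read once vehicle control cultures reached saturation at 30 °C; 1 = growth at the plate median or of vehicle wells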
Conditions: growth OD
[1] = S. cerevisiae deletion strains, locus YBR021W, strain FUR4, stronger effect = lower value
[2] = S. cerevisiae deletion strains, locus YBR229C, strain ROT2, stronger effect = lower value
[3] = S. cerevisiae deletion strains, locus YCL029C, strain bik1, stronger effect = lower value
[4] = S. cerevisiae deletion strains, locus YDL035C, strain GPR1, stronger effect = lower value
[5] = S. cerevisiae deletion strains, locus YDL074C, strain BRE1, stronger effect = lower value
[6] = S. cerevisiae deletion strains, locus YDL101C, strain DUN1, stronger effect = lower value
[7] = S. cerevisiae deletion strains, locus YDL185W, strain tfp1, stronger effect = lower value
[8] = S. cerevisiae deletion strains, locus YDL192W, strain arf1, stronger effect = lower value
[9] = S. cerevisiae deletion strains, locus YDR101C, strain arx1, stronger effect = lower value
[10] = S. cerevisiae deletion strains, locus YDR150W, strain NUM1, stronger effect = lower value
[11] = S. cerevisiae deletion strains, locus YDR162C, strain NBP2, stronger effect = lower value
[12] = S. cerevisiae deletion strains, locus YDR318W, strain mcm21, stronger effect = lower value
[13] = S. cerevisiae deletion strains, locus YDR388W, stronger effect = lower value
[14] = S. cerevisiae deletion strains, locus YDR502C, strain sam2, stronger effect = lower value
[15] = S. cerevisiae deletion strains, locus YEL061C, strain CIN8, stronger effect = lower value
[16] = S. cerevisiae deletion strains, locus YER110C, stronger effect = lower value
[17] = S. cerevisiae deletion strains, locus YER155C, strain BEM2, stronger effect = lower value
[18] = S. cerevisiae deletion strains, locus YER167W, strain BCK2, stronger effect = lower value
[19] = S. cerevisiae deletion strains, locus YGL078C, strain dbp3, stronger effect = lower value
[20] = S. cerevisiae deletion strains, locus YGL086W, strain mad1, stronger effect = lower value
[21] = S. cerevisiae deletion strains, locus YGL248W, strain PDE1, stronger effect = lower value
[22] = S. cerevisiae deletion strains, locus YGR135W, strain pre9, stronger effect = lower value
[23] = S. cerevisiae deletion strains, locus YGR252W, strain gcn5, stronger effect = lower value
[24] = S. cerevisiae deletion strains, locus YHR079C, strain IRE1 (second series), stronger effect = lower value
[25] = S. cerevisiae deletion strains, locus YHR094C, strain hxt1, stronger effect = lower value
[26] = S. cerevisiae deletion strains, locus YHR129C, strain ARP1, stronger effect = lower value
[27] = S. cerevisiae deletion strains, locus YHR200W, strain rpn10, stronger effect = lower value
[28] = S. cerevisiae deletion strains, locus YIL066C, strain RNR3, stronger effect = lower value
[29] = S. cerevisiae deletion strains, locus YIL073C, strain SPO22, stronger effect = lower value
[30] = S. cerevisiae deletion strains, locus YIL125W, strain kgd1, stronger effect = lower value
[31] = S. cerevisiae deletion strains, locus YIR030C, strain dcg1, stronger effect = lower value
[32] = S. cerevisiae deletion strains, locus YJL095W, strain BCK1, stronger effect = lower value
[33] = S. cerevisiae deletion strains, locus YJL134W, strain LCB3, stronger effect = lower value
[34] = S. cerevisiae deletion strains, locus YJL168C, strain set2, stronger effect = lower value
[35] = S. cerevisiae deletion strains, locus YJL187C, strain SWE1 (second series), stronger effect = lower value
[36] = S. cerevisiae deletion strains, locus YJR043C, strain POL32, stronger effect = lower value
[37] = S. cerevisiae deletion strains, locus YKL009W, strain mrt4, stronger effect = lower value
[38] = S. cerevisiae deletion strains, locus YKL068W, stronger effect = lower value
[39] = S. cerevisiae deletion strains, locus YKL085W, strain MDH1 (second series), stronger effect = lower value
[40] = S. cerevisiae deletion strains, locus YKL085W, strain MDH1, stronger effect = lower value
[41] = S. cerevisiae deletion strains, locus YKL190W, strain CNB1, stronger effect = lower value
[42] = S. cerevisiae deletion strains, locus YKR001C, strain vps1, stronger effect = lower value
[43] = S. cerevisiae deletion strains, locus YLR039C, strain RIC1, stronger effect = lower value
[44] = S. cerevisiae deletion strains, locus YLR058C, strain SHM2, stronger effect = lower value
[45] = S. cerevisiae deletion strains, locus YLR102C, strain apc9, stronger effect = lower value
[46] = S. cerevisiae deletion strains, locus YLR262C, strain YPT6, stronger effect = lower value
[47] = S. cerevisiae deletion strains, locus YLR268W, strain sec22, stronger effect = lower value
[48] = S. cerevisiae deletion strains, locus YLR330W, strain CHS5, stronger effect = lower value
[49] = S. cerevisiae deletion strains, locus YLR371W, strain rom2, stronger effect = lower value
[50] = S. cerevisiae deletion strains, locus YLR418C, strain cdc73, stronger effect = lower value
[51] = S. cerevisiae deletion strains, locus YML016C, strain PPZ1, stronger effect = lower value
[52] = S. cerevisiae deletion strains, locus YML032C, strain rad52, stronger effect = lower value
[53] = S. cerevisiae deletion strains, locus YML124C, strain tub3, stronger effect = lower value
[54] = S. cerevisiae deletion strains, locus YMR078C, strain ctf18, stronger effect = lower value
[55] = S. cerevisiae deletion strains, locus YMR223W, strain ubp8, stronger effect = lower value
[56] = S. cerevisiae deletion strains, locus YMR307W, strain GAS1, stronger effect = lower value
[57] = S. cerevisiae deletion strains, locus YNL067W, strain RPL9B, stronger effect = lower value
[58] = S. cerevisiae deletion strains, locus YNL128W, strain TEP1, stronger effect = lower value
[59] = S. cerevisiae deletion strains, locus YNL233W, strain BNI4, stronger effect = lower value
[60] = S. cerevisiae deletion strains, locus YNL250W, strain rad50, stronger effect = lower value
[61] = S. cerevisiae deletion strains, locus YNL271C, strain bni1, stronger effect = lower value
[62] = S. cerevisiae deletion strains, locus YNL298W, strain CLA4, stronger effect = lower value
[63] = S. cerevisiae deletion strains, locus YNL307C, strain MCK1, stronger effect = lower value
[64] = S. cerevisiae deletion strains, locus YNL322C, strain KRE1, stronger effect = lower value
[65] = S. cerevisiae deletion strains, locus YNR052C, strain pop2, stronger effect = lower value
[66] = S. cerevisiae deletion strains, locus YOL006C, strain TOP1, stronger effect = lower value
[67] = S. cerevisiae deletion strains, locus YOL012C, strain htz1
[68] = S. cerevisiae deletion strains, locus YOL147C, strain pex11, stronger effect = lower value
[69] = S. cerevisiae deletion strains, locus YOR061W, strain CKA2, stronger effect = lower value
[70] = S. cerevisiae deletion strains, locus YOR069W, strain VPS5, stronger effect = lower value
[71] = S. cerevisiae deletion strains, locus YOR136W, strain idh2, stronger effect = lower value
[72] = S. cerevisiae deletion strains, locus YOR144C, strain elg1, stronger effect = lower value
[73] = S. cerevisiae deletion strains, locus YOR184W, strain ser1, stronger effect = lower value
[74] = S. cerevisiae deletion strains, locus YOR316C, strain cot1, stronger effect = lower value
[75] = S. cerevisiae deletion strains, locus YPL055C, strain LGE1, stronger effect = lower value
[76] = S. cerevisiae deletion strains, locus YPL241C, strain CIN2, stronger effect = lower value
[77] = S. cerevisiae deletion strains, locus YPR119W, strain clb2, stronger effect = lower value
[78] = S. cerevisiae deletion strains, locus YPR141C, strain kar3, stronger effect = lower value
[79] = S. cerevisiae deletion strains, locus YPR163C, strain tif3, stronger effect = lower value
[80] = S. cerevisiae deletion strains, locus YPR167C, strain met16, stronger effect = lower value
[81] = S. cerevisiae deletion strains, strain wtn01, stronger effect = lower value
[82] = S. cerevisiae strains, strain wild type, stronger effect = lower value

Measured: normalized growth

CC(C)=CCc1c(O)cc(C)oc1=O
inactive: [1] 1.01 | [2] 0.99 | [3] 0.97 | [4] 1.11 | [5] 1.12 | [6] 0.998 | [7] 0.961 | [8] 1.01 | [9] 1.01 | [10] 1.01 | [11] 1.03 | [12] 0.986 | [13] 0.994 | [14] 0.995 | [15] 1.03 | [16] 0.982 | [17] 0.963 | [18] 0.991 | [19] 0.981 | [20] 1.01 | [21] 1.03 | [22] 1 | [23] 1.03 | [24] 0.962 | [25] 0.978 | [26] 1.02 | [27] 0.975 | [28] 1 | [29] 1.08 | [30] 0.981 | [31] 0.991 | [32] 1.04 | [33] 0.988 | [34] 0.967 | [35] 1 | [36] 1.08 | [37] 1.01 | [38] 0.98 | [39] 0.972 | [40] 0.972 | [41] 1.02 | [42] 1.03 | [43] 1.21 | [44] 1.01 | [45] 0.953 | [46] 1.19 | [47] 0.999 | [48] 1.01 | [49] 0.983 | [50] 0.987 | [51] 0.982 | [52] 0.994 | [53] 0.973 | [54] 0.98 | [55] 0.99 | [56] 1.13 | [57] 1.02 | [58] 1.01 | [59] 1.05 | [60] 0.94 | [61] 0.986 | [62] 0.981 | [63] 1 | [64] 0.995 | [65] 0.99 | [66] 1.26 | [67] 0.881 | [68] 0.973 | [69] 0.991 | [70] 0.989 | [71] 0.972 | [72] 0.964 | [73] 1.07 | [74] 0.971 | [75] 1.1 | [76] 0.997 | [77] 0.963 | [78] 0.954 | [79] 0.995 | [80] 0.995 | [81] 1.01 | [82] 1.04

CCOC(=O)/C=C(\C)OP(=O)(OC)OC
inactive: S. cerevisiae deletion strains, locus YAL013W, strain DEP1, stronger effect = lower value 0.973 | [1] 1.02 | [2] 0.948 | [3] 0.989 | [4] 0.981 | [5] 0.937 | [6] 0.967 | S. cerevisiae deletion strains, locus YDL134C, strain PPH21, stronger effect = lower value 0.989 | [7] 0.983 | [8] 0.992 | [9] 1 | [10] 0.989 | [11] 0.982 | [12] 0.987 | [13] 1.01 | [14] 0.996 | [15] 0.99 | [16] 0.992 | [17] 0.984 | [18] 0.988 | [19] 1.01 | [20] 0.993 | [21] 0.977 | S. cerevisiae deletion strains, locus YGR078C, strain PAC10, stronger effect = lower value 0.983 | [22] 0.988 | S. cerevisiae deletion strains, locus YGR229C, strain SMI1, stronger effect = lower value 0.984 | [23] 0.998 | S. cerevisiae deletion strains, locus YHR030C, strain SLT2, stronger effect = lower value 0.99 | [24] 1 | [25] 1.01 | [26] 0.974 | [27] 0.994 | [28] 0.985 | [29] 1.03 | [30] 0.993 | [31] 0.996 | [32] 0.994 | [33] 0.987 | [34] 0.991 | [35] 0.983 | [36] 0.985 | S. cerevisiae deletion strains, locus YJR075W, strain HOC1, stronger effect = lower value 0.983 | [37] 0.947 | [38] 0.998 | [39] 0.989 | [40] 0.989 | [41] 0.995 | [42] 1 | [43] 0.976 | [44] 0.981 | [45] 0.993 | [46] 0.977 | [47] 0.998 | [48] 0.986 | S. cerevisiae deletion strains, locus YLR342W, strain FKS1 (second series), stronger effect = lower value 1.02 | [49] 0.996 | [50] 1.01 | [51] 0.986 | [52] 1 | [53] 1 | [54] 0.999 | [55] 0.996 | S. cerevisiae deletion strains, locus YMR263W, strain SAP30, stronger effect = lower value 0.987 | [56] 1.04 | [57] 0.982 | [58] 0.951 | S. cerevisiae deletion strains, locus YNL153C, strain GIM3, stronger effect = lower value 0.985 | [59] 0.997 | [60] 0.983 | [61] 1 | [62] 1.01 | [63] 1.01 | [64] 0.977 | [65] 0.996 | [66] 0.926 | [67] 0.854 | [68] 1.01 | [69] 0.961 | [70] 0.99 | [71] 0.993 | [72] 0.997 | [73] 1.01 | [74] 0.981 | [75] 0.975 | [76] 0.993 | [77] 1 | [78] 0.991 | [79] 1.01 | [80] 0.995 | [81] 1 | [82] 0.985
